The values that follow come from PubChem BioAssay AID1508600 (Functional Genomics Laboratory (NCATS/FGL), 2020).

The whole screen tested about 53,000 sequences, of which about 3,700 (7%) were called active. Shown is part of a subset that was picked to be rich in actives. Unmarked numbers belong to inactive results.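 The calls were made as follows: active = gene knockdowns whose robust z-score for IL-1 alpha signal is at least 2 or at most -2, so actives lie on both sides; inactive = the rest.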

This test in a line: Components of the Cytosolic LPS Sensing Pathway: Gene Identification via Genome-wide siRNA Screen. To be noted: RAW264.7 macrophages, IL-1a HTRF, actives lie on both sides, screened at 100 nM (by protocol), cells primed 5 h with Pam3CSK4 first. The text has this: Non-canonical inflammasome activation by cytosolic LPS is a critical component of the host response to Gram-negative bacterial infection, however we lack a comprehensive understanding of the cellular processes that control this pathway. Here we describe a genome-wide siRNA screen to identify genes regulating the mouse macrophage IL-1 alpha response to cytosolic LPS.
RAW264.7 cells were maintained in complete DMEM media, comprising DMEM with 4.5 g/L glucose, 10% FBS (Gemini Bio-Products, West Sacramento, CA), 2 mM Glutamine (Lonza) and 20 mM HEPES (Lonza), hereafter complete DMEM.
The RNAi screen was conducted in 384-well format using the Ambion Silencer Mouse Genome siRNA Library (#4391425), which consists of three unique, nonoverlapping, nonpooled siRNAs for each of 17,000 gene targets. siRNA reagents ([…]) were stamped into 384-well white flat-bottom microplates (Corning, 3570) using a Velocity11 VPrep liquid handling system (Agilent) integrated into a BioCel robotic platform (Agilent) in columns 1-22, leaving columns 23-24 empty for negative (Ambion, Negative control #1) and positive (mouse Casp4) controls, respectively. The median value of each plate's negative control column was used to normalize sample wells, and the positive control was used to assess transfection efficiency and assay performance.
Lipofectamine RNAiMAX Transfection Reagent ([…]; Invitrogen) was added in […] serum-free, antibiotic-free media to plate wells using a Thermo Scientific Matrix WellMate and Microplate Stacker. Plates were incubated for 45 min at room temperature to allow for the sufficient formation of siRNA-lipid complexes. Cells were seeded at a density of 1x10^4 cells per well in 20 microL media containing 20% (vol/vol) FBS without antibiotics. The final concentration of siRNA in each well was 100 nM. Cells were cultured for 48h at 37 degrees C in 5% CO2 before addition of […] of TLR ligand Pam3CSK4 for 5 hours. The medium was then removed, replaced with […] growth media and cell were transfected with […] of LipidA and TransIT-TKO (Mirus) for 24 hour. At the end of the LipidA treatment, […] of supernatant was transferred to a 384 Greiner Bio-one non-binding low volume plate and […] of IL-1a HTRF reagent (Cisbio, 62MIL1APEH) was added and incubated at room temperature overnight. The plates were read on an EnVision plate reader (PerkinElmer). Cell viability was measured by adding 20ul Cell Titer Glo to the original plate and running a luminescence read on the EnVision. The quantified IL-1a signal for each siRNA gene-targeted well was divided by the median of the negative control wells and multiplied by 100 to achieve a negative control normalized value for each well/siRNA. This normalized value was then used to generate a robust z-score by first taking the log of each value and then by subtracting the median and dividing by the […].
On the technique in general: TR-FRET usually uses a lanthanide donor and a delayed reading to cut background.
Take “CCACAAGCAGUGCUCUUUCTT against Cyp3a13”: the z-score was -2.08 (active).
The same measure for “CCAUAGGUAUGUUAAUCGATT against Polr1b”: -0.426; for GGAGGUGAACCAUAGAGAGTT against Csrnp2: 1.12; for CCUGAUUGGGAUCUCAAGATT against Ccdc12: -0.673.
In the case of GGACACAUAAUGUCUACCUTT against Unc93a, the z-score was -0.629.
The same measure for GGUACAAGGUCAUCAUGAGTT against Olfr1341: -2.85 (active).
As for GGACUUUGGUUUUUGUAAGTT against Vasn, the z-score is -1.72.
Consider GGGAAUAGCAAAUAAAGCATT against Lztr1, for which the z-score was -0.674.
The result for GCAAAGGAUCCAAUUUUAGTT against Rnf227 reads 1.28; that for GCAUCUCAGCUCUGAUUUATT against Fgfbp3, 0.758; that for CCCGGUUAGCCUUUGAUUGTT against Lamc3, 0.576.
The same measure for GGUUUUCCUAAAGUCAACATT against Bfar: -2.24 (active); for GGAUGAUCAAGACAAGCAGTT against Nobox: -0.763; for GGCACUUCAACAGCAGUUATT against Cep295: -1.27.
The result for GGGUUGAAAGAGCUUGCCATT against Vmn1r198 reads -2.56 (active); that for GGAUAAUUAUAGGAAGAGCTT against Ncapd3, -0.507; that for CCCUUGCCUCAAAGAUCUUTT against Tex48, 0.633.
Regarding GGAACAGCAGCAGAGUGAATT against Gkap1, the z-score is -1.09.
Regarding GCUCGUUCUUCGACAUCUUTT against Stard3, the z-score was -0.946.
The same measure for GGUCUUUGUGUCCACCUACTT against Gpr162: 0.669; for GGAAGAGGACAACCAGCUCTT against Cd82: 0.59; for GGAACACCAUCAAUAAACUTT against Tjap1: -2.09 (active).
The same measure for CGGAUACAAUUUCUGACCGTT against Zdhhc23: -0.163; for GGACUUCAACAAGACCAUCTT against Proser2: 1.55.
Consider CGGGUGCCGGAAAGUUUAUTT against Klf7, for which the z-score was 2.84 (active).
GCUGUCCUGCCGUAAUAGATT against Oma1: the z-score is -0.619.
With GGAUCCUGCUCAAAAAAGUTT against Arxes1, the z-score was -0.431.
The result for GGGCUUUUACUCCUACCUGTT against Slc43a2 reads -0.794; that for GGCUAACCUGAGCAAACAGTT against Plvap, -2.21 (active); that for GCCUUUUCCCGUCUGGAGATT against Glis1, 0.122.
The same measure for GCGGCAGAUCUUCGAUUUCTT against Nkain1: 0.168; for GCUGCCAUUUCGCCAAUCUTT against Mfap4: -2.65 (active); for CCUACGACUUCUACUACAUTT against Chst8: 1.69.
The same measure for CGUACAUCGUCGAGAUUUUTT against Rims1: 0.839.
Take GGCUCUUCUCUCGUCCUUGTT against Nif3l1: the z-score is 0.213.
For CGAUUGCUCUUAACCCUUGTT against Zfp597, the z-score was -0.233.
Take GCAUCUGGGACAUUUAGAGTT against Cd200r3: the z-score was -1.08.
GCACUAGAAGUGUCUUUUCTT against Cdhr1: the z-score was 2.17 (active).
The result for GCCGCACCGAAAGUGAAAUTT against Copz2 reads -0.391; that for GGCGGUAACCACUUUCACGTT against Mycn, -0.567; that for CCUCAUCGACAUAAUGAUUTT against Samhd1, -0.0182.
As for GGACACAAUCCAGAACCAGTT against Angpt4, the z-score was -0.189.
The same measure for GGUGGGCACUCUGGUUUUUTT against Eif4e: 4.66 (active).
The same measure for GUUUGGCCGAGUUCAUUUCTT against Pigu: 0.759; for GAGAUGGAAAGUGGUUUCUTT against Olfr1226: 0.543; for GCACUUAUGAUGUCCUAUUTT against Sema4b: 0.606.
Regarding GCCAGAAUCUGUUGUGAACTT against Gfpt1, the z-score was 0.0747.
The same measure for GGAGUUAGAAUUGAACCUUTT against Mr1: -1.49; for CCAAGUCGUAAUCUAGAAGTT against Scn7a: 0.191; for GGUUUGGUGUCAGAUGUCATT against Olfr1182: -2.32 (active).
On to GGAUUCCAGAUUAAAUGAUTT against Rfc1, for which the z-score is 1.09.
On to GGCAAAGUACUACGUGCAGTT against Sh3bp5, for which the z-score was -0.225.
As to GGGUAGGUAUCAAAAUAAUTT against 6030452D12Rik, the z-score is 0.172.
Take GGGUUUGGACUGAUAUACUTT against Vrk2: the z-score is -0.465.
Consider GGCAGCUGUUAUGCUUUUCTT against Cd302, for which the z-score was 0.822.
The result for GGUAGCUGUUUAGGACAAUTT against Arl6ip5 reads 3.79 (active).
On to GGAUACGAUUGAACGGCUGTT against Rac3, for which the z-score is -0.566.
The same measure for CCAAGAUUGACAUCAUCCGTT against Pkn1: -0.595; for GUUUUUGCUAUGGCUCGUATT against H3c1: 0.92; for GUGCUUUCGUGUUUUUCAATT against Klrb1b: -0.388.
GCUGGAAUGCAAGGGCUUCTT against Gchfr: the z-score is 1.45.
On to GCGGUCCAUCAUCAAACUCTT against Rpap2, for which the z-score was -1.3.
As for GGUCCUUUGAUGCUGACUGTT against Sfrp4, the z-score was -2.07 (active).
In the case of GGACGAAGACACCAAAGUGTT against Camk2a, the z-score is -1.31.
GGAAUACGGAAUCAUGGUUTT against Ift52: the z-score was -0.0653.
For the sequence GGACAACAUUGACAAGUUCTT against Clcn7, the z-score was 1.36.
GGCUUUAGGUAGUAGUCUCTT against Kansl2: the z-score is -2.9 (active).
For the sequence GGAUCCUUUGGUUAUAAGATT against Nav1, the z-score was -1.28.
On to GGUACAACAGACUAUGCAATT against Snai1, for which the z-score is 0.886.
